Several values for one entry are separate records, joined by “and”; a condition that tells them apart may be missing. Equal entries are not always repeated. Results filed as inconclusive are left out. Activity calls are given as the source filed them. The call rests on the fitted dose curve; in most records, active means well fitted curve in the direction sought with a large enough effect; inconclusive means small, poorly fitted or top-dose-only effect, or another doubt; inactive means no such curve, though single readings can be large; an effect the other way counts as inactive or inconclusive.
What follows are compounds tested against Cellular tumor antigen p53 (Homo sapiens) (UniProt P04637) (assay: Primary qHTS for small molecule compounds that upregulate eGFP-tagged delta133p53alpha (in N-terminal) cells. (AID 2060322;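 further: cells pre-induced with doxycycline then dosed without doxycycline; 0% = DMSO vehicle and 100% = reference activator; nearly all actives have a fitted effect of over 75% in size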)). Settings: NCI-H358 eGFP-delta133p53alpha fluorescence, 24 h; activation: hits give high values.
In short: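 NCI-H358 cells pre-induced 24 h with 10 ng/ml doxycycline for eGFP-delta133p53alpha, plated dox-free and exposed 24 h at 37C to titrated compounds. Fixed, Hoechst-stained; gated GFP peak intensity by laser scanning cytometry, normalized to DMSO (0%) and 57.5 uM 5-azacytidine (100%).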

Cellular tumor antigen p53 (Homo sapiens), sequence (P04637 whole entry, looked up): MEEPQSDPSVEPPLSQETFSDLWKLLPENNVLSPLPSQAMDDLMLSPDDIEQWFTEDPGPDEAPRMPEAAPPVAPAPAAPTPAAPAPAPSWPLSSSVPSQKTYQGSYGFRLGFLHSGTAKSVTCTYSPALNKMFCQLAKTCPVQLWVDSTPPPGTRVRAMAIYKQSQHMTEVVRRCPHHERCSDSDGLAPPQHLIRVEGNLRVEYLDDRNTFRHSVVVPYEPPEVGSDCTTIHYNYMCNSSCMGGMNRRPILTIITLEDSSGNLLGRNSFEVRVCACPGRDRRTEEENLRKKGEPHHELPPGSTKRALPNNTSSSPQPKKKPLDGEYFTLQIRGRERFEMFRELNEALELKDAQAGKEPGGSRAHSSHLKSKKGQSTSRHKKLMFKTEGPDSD

Compound | activation
COc1ccc(/C=C/c2nc(NCCCN(C)C)c3ccccc3n2)cc1 | -29.6% (inactive)
Nc1ncnc2c1c(-c1ccc(Oc3ccccc3)cc1)cn2C1CCCC1 | -45.6% (inactive)
Cc1cn[nH]c1 | 25.4% (inactive) and 16.2% (inactive) and -25.1% (inactive)
O=NN(CCCl)C(=O)NCCCl | -1.09% (inactive) and 45.2% (inactive)
Cc1scc2c1N(C(=O)CN1CCN(C)CC1)c1ccccc1NC2=O | -13.4% (inactive) and -3.34% (inactive)
Cc1cc(O)c2c(c1)C(=O)c1cc(O)cc(O)c1C2=O | -1.13% (inactive) and -38% (inactive)
O=C(O)/C(=C/c1c(C(=O)O)[nH]c2cc(Cl)cc(Cl)c12)c1ccccc1 | 12.5% (inactive)
c1ccc(C(NCCNC(c2ccccc2)c2ccccc2)c2ccccc2)cc1 | -16.9% (inactive)
CCc1ccc(/C=C2/SC(=S)NC2=O)cc1 | -0.0291% (inactive)
NC(=O)c1cc[n+](CC2=C(C(=O)O)N3C(=O)[C@@H](NC(=O)[C@@H](c4ccccc4)S(=O)(=O)[O-])[C@H]3SC2)cc1 | -28.8% (inactive)
O=C(Nc1ccc2[nH]ncc2c1)C1CCC1 | -2.43% (inactive) and 6.33% (inactive)
O=C(O)c1ccccc1Nc1cccc(OCc2ccc3ccccc3n2)c1 | -13.1% (inactive)
Clc1ccc2c(c1)N=C(N1CCNCC1)c1ccccc1N2 | 11.7% (inactive) and 30.8% (inactive)
CCCCN(CC)c1nc(C)nc2c1c(C)cn2-c1c(C)cc(C)cc1C | 34.4% (inactive) and -11% (inactive)
O=C(O)CCc1nc(-c2ccccc2)c(-c2ccccc2)o1 | -3.34% (inactive) and -25.4% (inactive)
Cc1cc(Cn2cnc3c2C[C@@H](C(=O)O)N(C(=O)C(c2ccccc2)c2ccccc2)C3)ccc1N | -13.9% (inactive)
O=C(/C=C/c1ccc(O)cc1)c1ccc(O)cc1O | -26.4% (inactive)
CC1CN(S(=O)(=O)c2cccc3cnccc23)CCN1 (stereo not drawn) | -66.5% (inactive)
O=C(O)c1cc(=O)c2c(Cl)cc(Cl)cc2[nH]1 | -19.2% (inactive)
Oc1ccc(Cn2cc[nH]c2=S)cc1 | -47.8% (inactive)
CN(C)C(=O)/N=N/C(=O)N(C)C | -3.88% (inactive)
CN1CCN(CC(=O)N2c3ccccc3C(=O)Nc3cccnc32)CC1 | -10% (inactive) and 3.74% (inactive)
CC1=C(C)C(=O)C(CCCCC#CCCCC#CCO)=C(C)C1=O | 18.6% (inactive) and 0.426% (inactive)
O=c1c(O)c(-c2cc(O)c(O)c(O)c2)oc2cc(O)cc(O)c12 | -9.12% (inactive) and -2.85% (inactive)
CCN1CCC[C@H]1CNC(=O)c1cc(S(N)(=O)=O)ccc1OC | -14.2% (inactive) and 19% (inactive) and 1.55% (inactive)
Cc1nn(-c2ccccc2)c(C)c1/C=N/N1CCN(Cc2ccccc2)CC1 | -13.7% (inactive) and -4.24% (inactive)
CN(C)CCC(c1ccccc1)c1ccccn1 (stereo not drawn) | -2.82% (inactive) and -9.55% (inactive) and -25.6% (inactive)
CS(=O)(=O)c1ccc(-n2nc(C(F)(F)F)cc2-c2ccc(F)cc2)cc1 | -27.4% (inactive) and -11.6% (inactive)

The compounds below were run against Cellular tumor antigen p53 (Homo sapiens) (UniProt P04637) (assay: Primary qHTS for small molecule compounds that upregulate eGFP-tagged delta133p53alpha (in C-terminal) cells. (AID 2060324; further: potency means the concentration at half of the fitted maximal effect;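 on GFP increase (activation): 0% = DMSO wells and 100% = 57.5 µM 5-azacytidine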)). Settings: NCI-H358 delta133p53alpha-eGFP (C-terminal tag), GFP fluorescence imaging, 24 h; series mostly up to 57.5 µM; GFP increase (activation): at the top concentration.
In short: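 Concentration-response screen: compounds titrated onto pre-induced NCI-H358 D133p53a-eGFP cells, incubated one day, fixed with 3.5% PFA. Per-cell GFP peak intensity was gated, then normalized against intraplate controls.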

Compound | GFP increase (activation) | Potency
NC(=S)c1ccc[n+]([C@@H]2O[C@@H](COP(=O)([O-])OP(=O)(O)OC[C@H]3O[C@@H](n4cnc5c(N)ncnc54)[C@H](OP(=O)(O)O)[C@@H]3O)C(O)C2O)c1 (stereo partly drawn) | 18.5% (inactive) | 
Cc1[nH]c(=O)c(C#N)cc1-c1ccncc1 | -6.33% (inactive) | 
O=Nc1ccc2oc(=O)ccc2c1 | 2.33% (inactive) | 
COc1ccccc1N1CCN(CCCNc2cc(=O)n(C)c(=O)n2C)CC1 | 0.884% (inactive) | 
CNC(=O)Oc1ccc2c(c1)[C@]1(C)CCN(C)[C@@H]1N2C | -6.4% (inactive) | 
O=c1ccc2c(OCCCCc3ccccc3)c3ccoc3cc2o1 | -7.08% (inactive) | 
CC(C)NCC(O)COc1cccc2[nH]ccc12 (stereo not drawn) | -0.433% (inactive) | 
N.N.N.N.N.N.N.N.N.N.N.N.N.N.O.O.[Ru+4].[Ru+5].[Ru+5] | -0.639% (inactive) | 
CN1CCC2(CCN3CCc4c(oc5ccccc45)C3C2)N(C)C1=O (stereo not drawn) | -5.66% (inactive) | 
CCNc1nc2c(ncn2[C@H]2C[C@H](O)[C@@H](CO)O2)c(=O)[nH]1 | -3.47% (inactive) | 
N=C(N)c1ccc(N)cc1 | -8.85% (inactive) | 
CN1CCC[C@@H]1Cc1c[nH]c2ccc(CCS(=O)(=O)c3ccccc3)cc12 | 8.3% (inactive) | 
COc1ccc(/C=C/c2nc(NCCCN(C)C)c3ccccc3n2)cc1 | 27.9% (inactive) | 
Nc1ncnc2c1c(-c1ccc(Oc3ccccc3)cc1)cn2C1CCCC1 | 12.4% (inactive) | 
Cc1cn[nH]c1 | 0.362% (inactive) | 
O=NN(CCCl)C(=O)NCCCl | -3.1% (inactive) | 
Cc1scc2c1N(C(=O)CN1CCN(C)CC1)c1ccccc1NC2=O | -4.61% (inactive) | 
Cc1cc(O)c2c(c1)C(=O)c1cc(O)cc(O)c1C2=O |  | 26.9 µM (active)
O=C(O)/C(=C/c1c(C(=O)O)[nH]c2cc(Cl)cc(Cl)c12)c1ccccc1 | -3.16% (inactive) | 
c1ccc(C(NCCNC(c2ccccc2)c2ccccc2)c2ccccc2)cc1 | 11.9% (inactive) | 

Compound | GFP increase (activation) | Potency
CCc1ccc(/C=C2/SC(=S)NC2=O)cc1 | -2.55% (inactive) | 
NC(=O)c1cc[n+](CC2=C(C(=O)O)N3C(=O)[C@@H](NC(=O)[C@@H](c4ccccc4)S(=O)(=O)[O-])[C@H]3SC2)cc1 | -12.6% (inactive) | 
O=C(Nc1ccc2[nH]ncc2c1)C1CCC1 | -0.0702% (inactive) | 
O=C(O)c1ccccc1Nc1cccc(OCc2ccc3ccccc3n2)c1 | -12.6% (inactive) | 
Clc1ccc2c(c1)N=C(N1CCNCC1)c1ccccc1N2 | 0.31% (inactive) | 
CCCCN(CC)c1nc(C)nc2c1c(C)cn2-c1c(C)cc(C)cc1C | -9.48% (inactive) | 
O=C(O)CCc1nc(-c2ccccc2)c(-c2ccccc2)o1 | -0.212% (inactive) | 
Cc1cc(Cn2cnc3c2C[C@@H](C(=O)O)N(C(=O)C(c2ccccc2)c2ccccc2)C3)ccc1N | -3.84% (inactive) | 
O=C(/C=C/c1ccc(O)cc1)c1ccc(O)cc1O | -5.15% (inactive) | 
CC1CN(S(=O)(=O)c2cccc3cnccc23)CCN1 (stereo not drawn) | -7.28% (inactive) | 
O=C(O)c1cc(=O)c2c(Cl)cc(Cl)cc2[nH]1 | 3.16% (inactive) | 
Oc1ccc(Cn2cc[nH]c2=S)cc1 | -1.55% (inactive) | 
CN(C)C(=O)/N=N/C(=O)N(C)C | -4.07% (inactive) | 
CN1CCN(CC(=O)N2c3ccccc3C(=O)Nc3cccnc32)CC1 | -2.55% (inactive) | 
CC1=C(C)C(=O)C(CCCCC#CCCCC#CCO)=C(C)C1=O | -1.42% (inactive) | 
O=c1c(O)c(-c2cc(O)c(O)c(O)c2)oc2cc(O)cc(O)c12 | 1.27% (inactive) | 
CCN1CCC[C@H]1CNC(=O)c1cc(S(N)(=O)=O)ccc1OC | 1.91% (inactive) | 
Cc1nn(-c2ccccc2)c(C)c1/C=N/N1CCN(Cc2ccccc2)CC1 | -4.3% (inactive) | 
CN(C)CCC(c1ccccc1)c1ccccn1 (stereo not drawn) | 0.851% (inactive) | 
CS(=O)(=O)c1ccc(-n2nc(C(F)(F)F)cc2-c2ccc(F)cc2)cc1 | 0.17% (inactive) | 

Source: PubChem BioAssay (NCATS)
